Test results published in the supplement of paper PMC12297408.
Structures can show the parent of a compound that is named as a salt. Among all 1,300 compounds or so, about 40 (3%) showed activity. The sample as a whole holds a higher share of actives than the screen did. Unmarked numbers belong to inactive results.

Test system: Plasmodium falciparum NF54/iGP1_RE9H ulg8 stage V gametocytes
Experiment: gametocyte viability (luciferase signal relative to DMSO control) (% of DMSO control); higher = less gametocytocidal activity, active = 50 or less
Conditions: exposure time: 72 h
Outline: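 NF54/iGP1_RE9Hulg8 stage V gametocytes (day 12; ~2.5% gametocytemia, 3% hematocrit) in medium with 0.5% Albumax II were added to 96-well plates of nanolitre-spotted compounds (10 mM DMSO stocks), giving 10 µM or 1 µM, one well each. Plates were incubated 72 h at 37 °C. Then 90 µl was mixed with 10 µl D-luciferin (30 mg/ml) and luminescence was read on an IVIS Lumina II. Viability is relative to the mean of plate DMSO vehicle controls.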

Compound | gametocyte viability (concentration: 1 µM) | gametocyte viability (concentration: 10 µM)
CN1CCC(=C2c3ccccc3CC(=O)c3sccc32)CC1 [Ketotifen fumarate] | 79.5 | 84.2
CCOC(=O)N1CCC(=C2c3ccc(Cl)cc3CCc3cccnc32)CC1 [Loratadine] | 86 | 87.7
NC(=O)C(c1ccccc1)(c1ccccc1)[C@@H]1CCN(CCc2ccc3c(c2)CCO3)C1 [Darifenacin hydrobromide] | 81.7 | 84.2
N=C(N=C(N)N)N1CCOCC1 [Moroxidine hydrochloride] | 83.9 | 87.9
CC(=O)Oc1cc(C(F)(F)F)ccc1C(=O)O [Triflusal] | 82.3 | 87.1
Cc1c(-c2ccccc2)oc2c(C(=O)OCCN3CCCCC3)cccc2c1=O [Flavoxate hydrochloride] | 92 | 87
Cc1c(F)c(N2CCNC(C)C2)cc2c1c(=O)c(C(=O)O)cn2C1CC1 (stereo not drawn) [Grepafloxacin] | 93.9 | 95.3
O=C1c2c(O)cccc2Cc2cccc(O)c21 [Anthralin] | 89.3 | 86.9
Nc1ccc(/N=N/c2ccccc2)c(N)n1 [Phenazopyridine hydrochloride] | 88.3 | 48.1 (active)
Cc1cc(N)c2ccccc2[n+]1CCCCCCCCCC[n+]1c(C)cc(N)c2ccccc21 [Dequalinium dichloride] | 83.5 | 36.1 (active)
COc1ccc(CN(CCN(C)C)c2ccccn2)cc1 [Pyrilamine maleate] | 90.9 | 100
Nc1c2c(nc3ccccc13)CCCC2O (racemic) [Hydroxytacrine maleate (R,S)] | 101 | 93.6
Cc1cc(C2CCCCC2)n(O)c(=O)c1 [Ciclopirox ethanolamine] | 85.5 | 86.8
CC(C(O)c1ccc(O)cc1)N1CCC(Cc2ccccc2)CC1 (stereo not drawn) [Ifenprodil tartrate] | 81.9 | 79.7
CN(C)c1ccc(O)c2c1C[C@H]1C[C@H]3[C@H](N(C)C)C(=O)C(C(N)=O)=C(O)[C@@]3(O)C(=O)C1=C2O [Minocycline hydrochloride] | 83.1 | 83.3
CCOC(=O)C1=C[C@]2(CC)CCCN3CCc4c(n1c1ccccc41)[C@@H]32 [Vinpocetine] | 86.2 | 87.6
CCCc1nn(C)c2c(=O)[nH]c(-c3cc(S(=O)(=O)N4CCN(C)CC4)ccc3OCC)nc12 [Sildenafil] | 90.3 | 70.6
CO[C@@]1(NC(=O)Cc2cccs2)C(=O)N2C(C(=O)O)=C(COC(N)=O)CS[C@@H]21 [Cefoxitin sodium salt] | 85.9 | 81.1
Cc1ccc(S(=O)(=O)NC(=O)NN2CC3CCCC3C2)cc1 (stereo not drawn) [Gliclazide] | 91.8 | 88.7
Cc1[nH]c(=O)c(C#N)cc1-c1ccncc1 [Milrinone] | 81 | 82.1

Compound | gametocyte viability (concentration: 1 µM) | gametocyte viability (concentration: 10 µM)
CNC1(C)C2CCC(C2)C1(C)C (stereo not drawn) [Mecamylamine hydrochloride] | 93.8 | 94.3
CN1CCN(CCCN2c3ccccc3Sc3ccc(S(=O)(=O)N(C)C)cc32)CC1 [Thioproperazine dimesylate] | 81.7 | 52.8
NC(=O)c1ccc[n+]([C@@H]2O[C@H](COP(=O)([O-])OP(=O)(O)OC[C@H]3O[C@@H](n4cnc5c(N)ncnc54)[C@H](O)[C@@H]3O)[C@@H](O)[C@H]2O)c1 [Nadide] | 85.3 | 79.3
CCN(CC)CCNC(C(=O)OCCC(C)C)c1ccccc1 (stereo not drawn) [Camylofine chlorhydrate] | 79.9 | 85.5
C=C1C[C@H]2[C@@H]3C=C(C)C4=CC(=O)CC[C@]4(C)[C@H]3CC[C@]2(C)[C@@]1(OC(C)=O)C(C)=O [Melengestrol acetate] | 85.4 | 87.2
CCN(CC)CCOc1ccc(C(=C(Cl)c2ccccc2)c2ccccc2)cc1 [Clomiphene citrate (Z,E)] | 82.4 | 95.2
C[C@]12CC[C@@H]3c4ccc(O)cc4C[C@@H](CCCCCCCCC[S+]([O-])CCCC(F)(F)C(F)(F)F)[C@H]3[C@@H]1CC[C@@H]2O (stereo partly drawn) [Fulvestrant] | 90.3 | 84.7
O=C1OC(CN2CCOCC2)CN1/N=C/c1ccc([N+](=O)[O-])o1 (stereo not drawn) [Furaltadone hydrochloride] | 89.7 | 93.4
C#Cc1cccc(Nc2ncnc3cc(OCCOC)c(OCCOC)cc23)c1 [Erlotinib] | 70.7 | 37.2 (active)
CC(C)(C)NC(=O)[C@@H]1CN(Cc2cccnc2)CCN1C[C@@H](O)C[C@@H](Cc1ccccc1)C(=O)N[C@H]1c2ccccc2C[C@H]1O [Indinavir sulfate] | 67 | 40 (active)
N=C(NCCCCCCNC(=N)NC(=N)Nc1ccc(Cl)cc1)NC(=N)Nc1ccc(Cl)cc1 [Chlorhexidine] | 92.1 | 1.08 (active)
CC(C)(C)NC(=O)[C@@H]1C[C@@H]2CCCC[C@@H]2CN1C[C@@H](O)[C@H](Cc1ccccc1)NC(=O)[C@H](CC(N)=O)NC(=O)c1ccc2ccccc2n1 [Saquinavir mesylate] | 82.4 | 78.9
C[C@H]1O[C@H](O[C@H]2[C@H](O)[C@@H](O)[C@@H](O[C@@H]([C@H](O)[C@@H](O)C=O)[C@H](O)CO)O[C@@H]2CO)[C@H](O)[C@@H](O)[C@@H]1N[C@H]1C=C(CO)[C@@H](O)[C@H](O)[C@H]1O [Acarbose] | 80.6 | 83.5
Nc1c2ccccc2nc2ccccc12 [Aminacrine] | 85.8 | 81.4
O=C(O)[C@H]1/C(=C/CO)O[C@@H]2CC(=O)N21 [Potassium clavulanate] | 91.1 | 87.4
O=C1[C@H]2CCCC[C@H]2C(=O)N1CCCCN1CCN(c2nsc3ccccc23)CC1 [Perospirone] | 64.7 | 39.7 (active)
CCCCCCNC(=O)n1cc(F)c(=O)[nH]c1=O [Carmofur] | 80.2 | 76.4
COc1cc(-c2ccc(N=Nc3ccc4c(S(=O)(=O)O)cc(S(=O)(=O)O)c(N)c4c3O)c(OC)c2)ccc1N=Nc1ccc2c(S(=O)(=O)O)cc(S(=O)(=O)O)c(N)c2c1O [Chicago sky blue 6B] | 80.1 | 82.1
C[N+](C)(CCOc1ccccc1)Cc1ccccc1.O=C([O-])c1cc2ccccc2cc1O [Bephenium hydroxynaphthoate] | 87.3 | 89.9
CCOC(=O)C1=C(C)NC(C)=C(C(=O)OCC)C1c1ccccc1/C=C/C(=O)OC(C)(C)C [Lacidipine] | 97.1 | 96.5

Compound | gametocyte viability (concentration: 1 µM) | gametocyte viability (concentration: 10 µM)
CN(C)CCCN1c2ccccc2Sc2ccc(C(F)(F)F)cc21 [Triflupromazine hydrochloride] | 83.7 | 81.5
CCOC(=O)O[C@]1(C(=O)COC(=O)CC)CC[C@H]2[C@@H]3CCC4=CC(=O)C=C[C@]4(C)[C@H]3[C@@H](O)C[C@@]21C [Prednicarbate] | 91.7 | 90.6
CCC(=O)OCC(=O)[C@@]1(OC(=O)CC)[C@H](C)C[C@H]2[C@H]3[C@H]([C@@H](O)C[C@@]21C)[C@@]1(C)C=CC(=O)C=C1C[C@H]3Cl [Alclometasone dipropionate] | 83.6 | 78.3
CC(C)Nc1cccnc1N1CCN(C(=O)c2cc3cc(NS(C)(=O)=O)ccc3[nH]2)CC1 [Delavirdine] | 92.5 | 95.8
NC(=O)N/N=C/c1ccc([N+](=O)[O-])o1 [Nitrofural] | 90.1 | 89.1
N/C(=N\C(=O)c1nc(Cl)c(N)nc1N)NCc1ccccc1 [Benzamil hydrochloride] | 88.7 | 81.1
Cc1cc(-n2c(=O)[nH]c(=O)n(C)c2=O)ccc1Oc1ccc(SC(F)(F)F)cc1 [Toltrazuril] | 86.4 | 84.2
C=C1/C(=C\C=C2/CCC[C@]3(C)[C@@H]([C@H](C)/C=C/[C@@H](O)C4CC4)CC[C@@H]23)C[C@@H](O)C[C@@H]1O [Calcipotriene] | 79.2 | 64.3
O=c1[nH]c(=O)n(C2CCCO2)cc1F (stereo not drawn) [Tegafur] | 82.6 | 82.6
CC(C)c1nc(CN(C)C(=O)N[C@H](C(=O)N[C@@H](Cc2ccccc2)C[C@H](O)[C@H](Cc2ccccc2)NC(=O)OCc2cncs2)C(C)C)cs1 [Ritonavir] | 66.4 | 36.5 (active)
COc1cc2ncnc(Nc3ccc(F)c(Cl)c3)c2cc1OCCCN1CCOCC1 [Gefitinib] | 95.8 | 85.9
O=C1CC2(CCCC2)CC(=O)N1CCCCN1CCN(c2ncccn2)CC1 [Buspirone hydrochloride] | 83.9 | 65.7
CC(=O)Nc1c(I)c(C(=O)N[C@H]2C(O)O[C@H](CO)[C@@H](O)[C@@H]2O)c(I)c(N(C)C(C)=O)c1I (stereo partly drawn) [Metrizamide] | 84.7 | 88.9
CC1(O)CCOC(=O)C1 (stereo not drawn) [Mevalonic-D, L acid lactone] | 86.7 | 93.8
N#CC(c1ccc(Cl)cc1)c1c(Cl)cc(-n2ncc(=O)[nH]c2=O)cc1Cl (stereo not drawn) [Diclazuril] | 92.9 | 91.4
Cc1cc(NC(=O)C2=C(O)c3ccccc3S(=O)(=O)N2C)no1 [Isoxicam] | 82.8 | 81.8
O=C(O)c1ccccc1C(=O)Nc1ccc(S(=O)(=O)Nc2nccs2)cc1 [Phthalylsulfathiazole] | 82.3 | 85.4
CCC1=C(C)CN(C(=O)NCCc2ccc(S(=O)(=O)NC(=O)N[C@H]3CC[C@H](C)CC3)cc2)C1=O [Glimepiride] | 97.7 | 101
Cc1c(C)c2c(c(C)c1O)CCC(C)(C(=O)O)O2 (stereo not drawn) [Trolox] | 88.2 | 87.5
